# Rows were chosen to be rich in hits. Some 0.17% of all compounds tested hit in one or more screens of this group.
# Glioma ERSR ind: qHTS for Inducers of the Endoplasmic Reticulum Stress Response (ERSR) in Human Glioma: qHTS. U87-MG GRP78 promoter luciferase reporter, 16 h. Potency, µM, without a hit: top-dose activation, usual class: activators. 420,000 compounds, 0.02% hits. AID 602332, 2012; note: series mostly up to about 76 µM; % of control where 0% means no effect; nearly all actives have a fitted effect of over 35% in size
#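 Stably transfected U87-MG human glioma cells carrying a GRP78-based luminescent sensor were seeded at 1000 cells/well, pin-dosed with compounds and incubated 16 h. Luciferase reagent was then added, and end-point luminescence was read after 10 min at room temperature.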
# Anesthetic bind: qHTS Assay for Identification of Novel General Anesthetics | apoferritin/1-aminoanthracene competitive binding, fluorescence | 350,000 compounds, 0.074% hits | Potency, µM (highest dose often 77.5 µM), without a hit: top-dose activity change, negative = displacement, usual class: inhibitors; note: % is set by controls: 0 for no effect and ±100 for the full control effect; nearly all actives have a fitted effect of over 20% in size
# Target sequence (P02791 2-175 limits assumed): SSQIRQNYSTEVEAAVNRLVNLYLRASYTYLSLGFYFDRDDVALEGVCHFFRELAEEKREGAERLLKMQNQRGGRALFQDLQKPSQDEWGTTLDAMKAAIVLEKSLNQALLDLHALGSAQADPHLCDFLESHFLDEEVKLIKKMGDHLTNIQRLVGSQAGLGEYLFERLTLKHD
#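 10 uM apoferritin + 50% sat. 1-AMA, PBS; cpd 10 min RT; Ex380/Em535 endpoint; normalized to free probe vs complex; 4-param Hill fit; propofol titration as pos. ctrl.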
# MmCpn inh: Inhibitors of TCP-1 ring complex (TRiC) of Methanococcus maripaludis (MmCpn): qHTS; Chaperonin Mm-Cpn (Methanococcus maripaludis); purified Mm-Cpn ATPase, ADP Transcreener TR-FRET; Potency, µM (titrated, usually from 76.9 µM), inactives show at the top dose activity, negative = inhibition, most hits filed as inhibitors; 330,000 compounds, 0.031% hits; AID 504842, 2011; note: % is set by controls: 0 for no effect and ±100 for the full control effect; nearly all actives have a fitted effect of over 80% in size
#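 Purified archaeal chaperonin (25 nM final) was preincubated with compound for 10 min at 37°C, then ATP (10 uM final) was added for 30 min at 37°C in Tris pH 7.4/KCl/MgCl2/DTT buffer. ADP was quantified by HTRF Transcreener TR-FRET.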
# B2AR arrestin: qHTS assay of beta-arrestin-biased ligands of beta2-adrenergic receptor; 330,000 compounds, 0.02% hits; beta-arrestin recruitment to beta2AR, cell-based reporter; Potency, µM (top dose mostly 46.1 µM), for inactives: top-dose activation, most hits filed as activators;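 note: 0% = DMSO controls and full agonism = EC100 isoproterenol or metaproterenol; nearly all actives have a fitted effect of over 65% in size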
# RGS4 inhibitor: Inhibitors of Regulator of G Protein Signaling (RGS) 4: qHTS; Transcreener GDP fluorescence polarization, RGS4-accelerated GTP hydrolysis; Potency, µM (titrated, usually from 114 µM), for the others: top-dose activity change, negative = inhibition, actives largely listed as inhibitors; 390,000 compounds, 0.039% hits; AID 504845, 2011; note: % is set by controls: 0 for no effect and ±100 for the full control effect; nearly all actives have a fitted effect of over 75% in size
# Target sequence (P49798 whole entry, looked up): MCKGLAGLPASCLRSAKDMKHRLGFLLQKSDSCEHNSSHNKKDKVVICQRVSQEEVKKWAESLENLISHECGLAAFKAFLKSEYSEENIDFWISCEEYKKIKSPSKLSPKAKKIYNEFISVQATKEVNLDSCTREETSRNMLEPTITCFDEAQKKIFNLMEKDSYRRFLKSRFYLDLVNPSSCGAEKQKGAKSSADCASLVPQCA
#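 MLSMR compounds (23 nl, pin-transferred) preincubated 10 min at room temperature with a 500nM (2x) first reagent, then RGS4 at 900nM (2x) plus Transcreener GDP mix added; fluorescence polarization (620/688 nm) read before and after 90 min at 30 °C.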
# Pin1 inh: qHTS Assay to Find Inhibitors of Pin1; Potency, µM (highest dose often 115 µM), for inactives: top-dose activity, negative = inhibition, usual class: inhibitors; 390,000 compounds, 0.009% hits; Peptidyl-prolyl cis-trans isomerase NIMA-interacting 1 (Homo sapiens), Q13526; AID 504891, 2011; Pin1 FP peptide displacement, HiFluor488, 10 min; active = well fitted inhibition curve with a large enough effect in the polarisation, with a control signal flat, not every such curve was filed as active; inconclusive = small, poorly fitted or top-dose-only effect, or effect the other way, or a change in a side signal; inactive = no such curve, though single readings can be large or run the other way; the % refers to the polarisation; note: % is set by controls: 0 for no effect and ±100 for the full control effect
# * hit, by the source's call; ? = inconclusive; nt = no result shown; ! = not active in a repeat; [ ] = remark or other dose. Unless noted, calls come from the whole dose curve; as a rule, active = well fitted curve in the direction sought with a large enough effect; inconclusive = small, poorly fitted or top-dose-only effect, or another doubt; inactive = no such curve, though single readings can be large; an effect the other way counts as inactive or inconclusive. Potency is the fitted concentration of half-maximal effect.
SMILES,Glioma ERSR ind,Anesthetic bind,MmCpn inh,B2AR arrestin,RGS4 inhibitor,Pin1 inh
NNC(=O)CNC(=O)C12CC3CC(CC(C3)C1)C2,-5%,7.9µM*,2%,-1%,-7%,1%
CCOC(=O)C1CCN(Cc2cc(Cl)c3ccccc3c2O)CC1,28µM*,-10%,-7%,-1%,?,3%
COc1cc(-c2ccc3ncnc(NCc4ccc(C)o4)c3c2)cc(OC)c1OC,nt,nt,nt,nt,nt,9%
CN(CC(=O)O/N=C(\N)c1cccc([N+](=O)[O-])c1)S(=O)(=O)c1ccccc1,-6%,28µM*,2%,0%,-10%,-14%
Cc1ccc(NS(=O)(=O)c2cc3c(cc2N(C)C)NC(=O)CC3)cc1C,nt,nt,nt,nt,nt,-7%
COc1ccc(-c2c(-c3ccc(O)cc3O)n[nH]c2C(F)(F)F)cc1,0%,-18%,40µM*,0%,3%[56.9 µM],-2%
C[C@](N)(Cc1ccc(O)c(O)c1)C(=O)O,0%,-8%,-4%,0%,27µM*!,?
Cc1cnc(SCc2ccccn2)nc1C1CCCN(C(=O)c2scc3c2CCCC3)C1 (stereo not drawn),-8%,nt,nt,nt,nt,nt
CNC(=S)N/N=C(\C)c1ccc(Cl)s1,4%,3%,3%,18µM*,-18%,-7%
O=c1c(-c2ccccc2)coc2c(CN3CCCC3)c(O)ccc12,-5%,70%,45µM*,3%,3%,?
Cn1c2cc(CO)sc2c2cnn(Cc3ccccc3F)c(=O)c21,nt,nt,nt,nt,nt,-3%
COc1ccc(CNc2oc(/C=C/c3cc(OC)c(OC)c(OC)c3)nc2C#N)cc1,32µM*,754%,nt,nt,4%,?
O=c1c(O)c(-c2ccc(O)cc2)oc2cc(O)cc(O)c12,4%,-14%[29.3 µM],nt,nt,5%,1%
Nc1ncnc2c1ncn2[C@@H]1O[C@H](COP(=O)(O)O)[C@@H](O)[C@H]1O,-3%,-1%,-1%,0%,?,-6%
O=[N+]([O-])c1ccccc1S(=O)(=O)NCCC1=CCCCC1,-2%,10µM*,-20%,0%,-4%,-3%
CC(C)(C)c1ccc(OCCC(=O)NC2=NCCS2)cc1,?,13µM*,1%,-1%,-14%,4%
O=C(c1cc2sccc2n1Cc1ccccc1)N1CCCc2ccccc21,-2%,2%,-14%,0%,-2%,16%
CCC(c1ccc(O)c(O)c1)C(CC)c1ccc(O)c(O)c1 (stereo not drawn),-7%,nt,nt,nt,?,4%
O=C(O)c1cc([N+](=O)[O-])ccc1Nc1ccccc1,-3%,-20%,1%,0%,-14%,-10%
COC(=O)c1ccc(OCC(=O)NC2CCCCCC2)cc1,2%,?,-5%,0%,-5%,3%
O=C1c2ccccc2C(=O)N1c1cncc2ccccc12,nt,nt,nt,nt,nt,0%
CCN(CC)C(=S)SSC(=S)N(CC)CC,-3%,?,1%,0.65µM*,1.1µM*!,-8%
CC1CCCC(NC(=O)COC(=O)c2ccc(N(C)C)cc2)C1C (stereo not drawn),7%,?,2%,0%,7%,-2%
N#Cc1nc(Nc2cc(F)cc(F)c2)nc(Nc2cc(F)cc(F)c2)n1,nt,nt,nt,nt,nt,47%
COc1cccc(C2c3c(ncn(-c4ccccc4OC)c3=N)Oc3ccc4ccccc4c32)c1 (stereo not drawn),nt,nt,nt,nt,nt,1%
CCCC1(C)C(C#N)(C#N)C1(C#N)C#N,-14%,nt,nt,nt,9.5µM*,nt
N=c1c2c(ccn1-c1ccccc1)Oc1ccc3ccccc3c1C2c1ccccc1 (stereo not drawn),nt,nt,nt,nt,nt,42%
O=C(CSc1ccc(Cl)cc1)c1ccco1,2%,?,-17%,0%,-48%,?
COc1ccc(C2Nc3ccccc3C(=O)N2Cc2ccc(-c3ccccc3)cc2)cc1COc1ccc(NC(C)=O)cc1 (stereo not drawn),nt,nt,nt,nt,nt,-11%
Cc1ccc(NS(=O)(=O)c2ccc(N3CCCC3=O)cc2)cc1C,nt,nt,nt,nt,nt,2%

# High-throughput results from PubChem.
